The results in this text go back to PubChem BioAssay (EPA / NIEHS).

Molecules are shown by their SMILES. Values joined by “and” are separate entries in the source; they are usually repeats but may differ in a detail not shown here. Identical values can stand only once. More than one record can exist for a structure, and the calls need not agree. Active and inactive are the calls of the source. Rule for the calls: active = hit-call score of the fitted dose curve at least 0.9, where 1 is the maximum; inactive = score below 0.9.

The experiment is described as follows: IUF_NPC2c_oligodendrocyte_migration_120hr: Leibniz Research Institute for Environmental Medicine (IUF) 120-hour Neural Progenitor Cell Migration Assay for Oligodendrocyte Migration (NPC2c) (AID 2284297). As for the experimental part:
IUF_NPC2-5 is a cell-based, multiplexed assay that uses hNPC, a human primary neural progenitor cells, with measurements taken at 72 or 120 hours after chemical dosing in a 96-well plate. Human neural progenitor cells (hNPC) are generated from human fetal brain cortex at gestational week (GW) 16-19. In the neural progenitor cell migration and differentiation assay (NPC2-5), hNPCs grown as spheres are plated on an extracellular matrix and migrate and differentiate out of the sphere core. The processes radial glia migration, neuronal and oligodendrocyte migration as well as neuronal differentiation, neuronal morphology and oligodendrocyte differentiation are studied using automated phase contrast imaging and automated fluorescence imaging in combination with high content image analysis. In parallel, the cell viability is assessed using an alamar blue viability assay and the cytotoxicity using a lactate dehydrogenase dependent membrane integrity assay.IUF_NPC2b_oligodendrocyte_migration_120hr is one of 12 assay components measured from the IUF_NPC2-5 assay. Oligodendrocyte migration distance at 120 hr is the mean distance of all oligodendrocytes from the edge of the sphere core to each individual oligodendrocyte (see IUF_NPC5_oligodendrocyte_differentiation_120hr). Oligodendrocyte migration is normalized to radial glia migration distance at 120 hr.Data from the IUF_NPC2c_oligodendrocyte_migration_120hr component was analyzed at the endpoint IUF_NPC2c_oligodendrocyte_migration_120hr in the positive analysis fitting direction relative to DMSO as the negative control and baseline of activity. Using a type of migration reporter, gain or loss-of-signal activity can be used to understand developmental effects.
Culture protocol: After the cell expansion period the cells are cultured for up to four weeks in which they are passaged every week as described in 3.6. Between one to three days after passaging spheres at a size of 0.3 mm are picked for the test method. For the assessment of neural progenitor cell migration and differentiation, the spheres are plated on poly-D-lysine/laminin coated 96-well flat bottom plates in differentiation medium (N2) to initiate migration and differentiation. Thereby one 0.3 mm big sphere is plated in the middle of a well. The differentiation medium consists of DMEM and Ham's F12 at a ratio of 3 to 1 supplemented with 1% N2 and 1% penicillin and streptomycin. Within 5 days NPCs radially migrate out of the sphere core and differentiate into radial glia cells (nestin positive), neurons (TUBB3 positive), oligodendrocytes (O4 positive) and astrocytes (GFAP positive). Cultivation during the test method is performed at 37C and 5% CO2 at a ph of 7.2-7.6.Exposure: 0.3 mm big hNPC are plated in the already prepared test conditions. Exposure starts at day 0 of differentiation and is continued over five days of differentiation until the experiment is terminated. Cells are fed with fresh medium at day 3 of differentiation. Therefore, half of the test condition solution (e.g. solvent control or compound dilution) is replaced by freshly prepared test condition solution.Test Method: Migration distance and cytotoxicity is determined after 72 hours based on brightfield images of each well. The assay is terminated by the assessment of cell viability and cytotoxicity as well as cell fixation after 120 h. Immunocytochemistry is performed for Hoechst positive nuclei, TUBB3 positive neurons and O4 positive oligodendrocytes. On the ICC images, migration after 120 hours, neuronal and oligodendrocyte number, neuronal morphology and neuron/oligodendrocyte specific migration is assessed. immunocytochemical staining (ICC) generates an image for each sphere. The plates are scanned using an automated high content imaging device and all nuclei and their positions are determined automatically based on their intensity and size. Images are imported to the Omnisphero software to run the image analysis that measures the following endpoints. […]
Turning to `CCOP(=S)(OCC)OC(Cl)C(Cl)(Cl)Cl` (stereo not given), the compound was called inactive.

On to `S=C1NCCN1`, for which the outcome was inactive.

Take `CC(=NC#N)N(C)Cc1ccc(Cl)nc1`: the call was inactive.

For `C[N+]1(C)CCCCC1`, the compound was classed as inactive.

In the case of `CCOP(=S)(OCC)SCCSCC`, the compound was called inactive.

As usually defined, the AC50 is the concentration giving half of the maximal activity seen. With `COP(=O)(OC)OC(Br)C(Cl)(Cl)Br` (stereo not given), the AC50 was 34.9 µM (active).

Regarding `CCOC(=O)CC(SP(=O)(OC)OC)C(=O)OCC` (stereo not given), the outcome was inactive.

As to `CCCCSP(=O)(SCCCC)SCCCC`, the compound was called inactive.

Turning to `CON=C(C(=O)OC)c1ccccc1CON=C(C)c1cccc(C(F)(F)F)c1`, the AC50 was 71.2 µM (active).

Regarding `COP(=O)(OC)C(O)C(Cl)(Cl)Cl` (stereo not given), the result was inactive.

Regarding `C=C(C)[C@H]1Cc2c(ccc3c2O[C@@H]2COc4cc(OC)c(OC)cc4[C@@H]2C3=O)O1`, the AC50 was 0.0062 µM (active) and the compound was called inactive.

Turning to `CN(C)[C@@H]1C(=O)C(C(N)=O)=C(O)[C@@]2(O)C(=O)C3=C(O)c4c(O)cccc4[C@@](C)(O)[C@H]3[C@H](O)[C@@H]12`, the AC50 is 55.1 µM (active).

In the case of `CCOP(=S)(Oc1cnc(C(C)(C)C)nc1)OC(C)C` (stereo not given), the call was inactive.

As for `CN1COCN(Cc2cnc(Cl)s2)C1=N[N+](=O)[O-]`, the outcome was inactive.

Consider `CC(C)N(C(=O)SCC(Cl)=C(Cl)Cl)C(C)C`, for which the compound was called inactive.

In the case of `COP(=O)(NC(C)=O)SC` (stereo not given), the compound was classed as inactive.

`CC1=NNC(=O)N(/N=C/c2cccnc2)C1`: the outcome was inactive.

With `O=[N+]([O-])c1cc(C(F)(F)F)c(Cl)c([N+](=O)[O-])c1Nc1ncc(C(F)(F)F)cc1Cl`, the AC50 was 0.736 µM (active).

Consider `CCOP(=O)(OCC)Oc1cc(C)nc(C(C)C)n1`, for which the compound was classed as inactive.

Turning to `CCCSP(=O)(OCC)SCCC`, the compound was called inactive.

`CCOP(=S)(OCC)Oc1cc(C)nc(C(C)C)n1`: the outcome was inactive.

Regarding `CSC1=N[C@@](C)(c2ccccc2)C(=O)N1Nc1ccccc1`, the outcome was inactive.

With `CC[C@H](C)[C@H]1O[C@]2(C=C[C@@H]1C)C[C@@H]1C[C@@H](C/C=C(\C)[C@@H](O[C@H]3C[C@H](OC)[C@@H](O[C@H]4C[C@H](OC)[C@@H](NC)[C@H](C)O4)[C@H](C)O3)[C@@H](C)/C=C/C=C3\CO[C@@H]4[C@H](O)C(C)=C[C@@H](C(=O)O1)[C@]34O)O2`, the AC50 is 932 nM (active) and 1.74 µM (active).

As for `CCOP(=O)(NC(C)C)Oc1ccc(SC)c(C)c1` (stereo not given), the compound was called inactive.
